Test results as given in the supplement of paper PMC12636033.
± gives the standard deviation of the averaged measurements. The full ranking holds about 33,000 sequences; the median of “E-score (rank enrichment, -0.5 to 0.5)” is about -0.0075, and the highest 2% start at about 0.23. Shown is part of a subset that was picked to be rich in the highest values.

System: WT Max(13-93) synthetic (M65Nle)
Assay: PBM 8-mer E-score (E-score (rank enrichment, -0.5 to 0.5)); higher = stronger preferential binding
Method: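 Protein binding microarray (universal PBM chip covering all 10-mers in fixed probe flanks) with chemically synthesized human Max(13-93) bHLH-LZ analogs (not full-length Max) bearing noncanonical residues (hArg, Tha, Aib, Nle at 65) and aromatic Cys staples. Read-out per 8-mer (and its reverse complement): E-score (rank-based enrichment, -0.5 to 0.5) and Z-score of median probe intensity.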

Sequence | PBM 8-mer E-score
ATATATGG | 0.244 ± 0.055
AAACATGA | 0.187 ± 0.041
GCACATAC | 0.0278 ± 0.096
AACAATAA | 0.213 ± 0.15
GACATGGC | 0.073 ± 0.098
AGGCCCAA | -0.118 ± 0.037
GATGCGTA | 0.0564 ± 0.052
CAACACGC | 0.195 ± 0.0099
CACATTTA | 0.143 ± 0.021
AAGTGACT | -0.00483 ± 0.05
AAACCCAG | -0.00534 ± 0.0017
GCTTCCCA | -0.0247 ± 0.11
AAAGACAA | 0.2 ± 0.078
AGGTGATG | -0.035 ± 0.048
CCCCCGTC | -0.0979 ± 0.09
CTGACACA | -0.0349 ± 0.034
ATAACACA | 0.181 ± 0.095
GGATGTTA | 0.0759 ± 0.064
TGGTAAAA | 0.0895 ± 0.03
CATGCATA | 0.242 ± 0.064
CTGCAGAA | -0.039 ± 0.059
ATAAAAAG | 0.283 ± 0.11

Sequence | PBM 8-mer E-score
TATAAAAA | 0.258 ± 0.13
AGGTGTCC | -0.128 ± 0.054
CAAATACG | 0.138 ± 0.086
TAATGACA | 0.256 ± 0.013
AAAAAATA | 0.246 ± 0.022
CCTGTGAA | -0.00915 ± 0.077
GCGTTTTA | 0.0184 ± 0.062
CATCTTCG | -0.0197 ± 0.078
ACGTGAGT | 0.327 ± 0.035
ATATAGTC | 0.107 ± 0.0014
ACATAATA | 0.288 ± 0.01
ACATACAG | 0.219 ± 0.059
TATAACAA | 0.24 ± 0.026
ACACATCT | 0.0507 ± 0.12
ACACGCTG | 0.0854 ± 0.074
CTGCTATC | -0.116 ± 0.021
CGCGGAAA | -0.0276 ± 0.059
ACATACGA | 0.237 ± 0.015
AAGATACA | 0.258 ± 0.015
AGGAGCAT | 0.00459 ± 0.16
ATAATCAA | 0.15 ± 0.011
GAAAACAC | 0.0469 ± 0.11

Sequence | PBM 8-mer E-score
ACACATAA | 0.214 ± 0.066
AGCACGCG | 0.258 ± 0.035
CTGTTATA | 0.055 ± 0.085
CTGATTTA | 0.0789 ± 0.0019
AAACACAT | 0.287 ± 0.014
TACGTGAA | 0.0446 ± 0.099
CACGTGCA | 0.4864 ± 0.0015
AATTAGTA | 0.249 ± 0.075
AAAACAGC | 0.0957 ± 0.12
CGGGCGAA | -0.0278 ± 0.057
CCGCCGAA | -0.156 ± 0.022
CCACGTGG | 0.4957 ± 0.00063
AATGTGGA | 0.0921 ± 0.085
AACCTCAT | 0.156 ± 0.065
CATATGCC | 0.118 ± 0.036
AAATTAAA | 0.198 ± 0.044
CGTAAGCC | 0.0338 ± 0.0056
ACATACAT | 0.26 ± 0.042
GGACCGAC | -0.168 ± 0.097
CGTGGCCA | 0.131 ± 0.084
GCAAAGGA | 0.00898 ± 0.011
CTATGTCA | 0.0959 ± 0.026

Sequence | PBM 8-mer E-score
AGGACGGG | -0.111 ± 0.0023
ATAACCAC | 0.288 ± 0.07
CGTTCAGC | -0.266 ± 0.082
CACATGCC | 0.258 ± 0.024
CACGTAAA | 0.13 ± 0.054
ATTGATTA | 0.0358 ± 0.11
CATGACAG | 0.0777 ± 0.066
ACCTCAAG | 0.0864 ± 0.0059
ACTAAGAC | -0.0588 ± 0.021
AAAGACAG | 0.091 ± 0.049
AGTGTTCC | -0.151 ± 0.007
AATGCAAC | 0.172 ± 0.014
AATGGTCT | -0.085 ± 0.06
CCGTGGAC | -0.137 ± 0.023
ATCATTTG | 0.0683 ± 0.013
TCTAACAA | -0.0242 ± 0.029
CCGTGCCA | -0.0364 ± 0.14
AACCACGC | 0.178 ± 0.04
AATAGAGT | 0.0159 ± 0.021
TATCATAA | 0.239 ± 0.1
CTAGGTCC | -0.172 ± 0.12
CCAACTTC | 0.0001 ± 0.0037
